Test results: the supplement of paper PMC11732987, “Enantioselective OTUD7B fragment discovery through chemoproteomics screening and high-throughput optimisation” (Communications Chemistry, 2025)

Tests used:
Test in all cases: log2 ratio of Biotin-Ahx-Ub-VS probe labelling (fragment/DMSO); higher = less target engagement (more negative = stronger competition), active = hit call of the paper (q ≤ 0.05, log2 ratio ≤ -1)
Conditions in all cases: compound concentration: 200 uM; treatment time: 3 h
[1] = molecular target: T1, OTUD6B (UniProt Q8N6M0)
T1 sequence (whole entry): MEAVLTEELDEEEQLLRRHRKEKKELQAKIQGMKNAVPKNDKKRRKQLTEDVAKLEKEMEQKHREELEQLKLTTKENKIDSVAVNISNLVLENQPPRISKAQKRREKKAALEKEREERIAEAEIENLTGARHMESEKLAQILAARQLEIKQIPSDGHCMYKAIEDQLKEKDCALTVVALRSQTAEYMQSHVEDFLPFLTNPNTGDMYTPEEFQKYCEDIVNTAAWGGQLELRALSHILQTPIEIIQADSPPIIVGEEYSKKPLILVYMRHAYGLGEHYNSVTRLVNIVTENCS
Method in brief: (§1)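 Labelling with Biotin-Ahx-Ub-VS (0.5 µM final, 1 h) followed a 3 h triplicate treatment of HEK293T lysate (495 µg per sample, Tris/CHAPS/IGEPAL buffer with protease inhibitors) with fragment at 200 µM or vehicle. Labelled DUBs were NeutrAvidin-enriched, digested with LysC and trypsin, and run by diaPASEF LC-MS/MS. The values, average log2 fragment/vehicle ratios by unpaired t-test, come from global-median-normalised Spectronaut label-free quantities. Proteins with ≥2 unique peptides were used.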

[2] = molecular target: T2, OTUD7B (UniProt Q6GQQ9)
T2 sequence (whole entry): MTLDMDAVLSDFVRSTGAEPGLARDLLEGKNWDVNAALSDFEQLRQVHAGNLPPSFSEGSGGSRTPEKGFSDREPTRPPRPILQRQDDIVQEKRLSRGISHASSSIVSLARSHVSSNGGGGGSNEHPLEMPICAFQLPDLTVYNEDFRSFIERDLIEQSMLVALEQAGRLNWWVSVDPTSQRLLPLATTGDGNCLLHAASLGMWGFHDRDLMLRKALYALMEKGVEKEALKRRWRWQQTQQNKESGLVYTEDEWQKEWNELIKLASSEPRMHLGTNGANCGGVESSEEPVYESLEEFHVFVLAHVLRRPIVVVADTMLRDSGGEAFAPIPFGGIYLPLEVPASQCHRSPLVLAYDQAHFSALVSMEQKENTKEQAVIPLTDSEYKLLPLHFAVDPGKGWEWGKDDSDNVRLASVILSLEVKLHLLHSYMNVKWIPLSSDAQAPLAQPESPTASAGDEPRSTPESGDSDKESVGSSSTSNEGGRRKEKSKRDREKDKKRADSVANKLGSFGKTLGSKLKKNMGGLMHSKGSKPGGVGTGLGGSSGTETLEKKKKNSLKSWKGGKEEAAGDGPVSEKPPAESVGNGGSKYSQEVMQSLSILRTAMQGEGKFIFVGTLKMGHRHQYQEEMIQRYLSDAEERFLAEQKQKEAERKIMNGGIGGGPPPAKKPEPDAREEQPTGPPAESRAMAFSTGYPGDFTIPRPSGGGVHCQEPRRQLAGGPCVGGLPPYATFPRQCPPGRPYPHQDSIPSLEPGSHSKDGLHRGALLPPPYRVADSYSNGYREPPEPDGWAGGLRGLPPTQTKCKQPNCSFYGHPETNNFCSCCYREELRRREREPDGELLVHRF
Method in brief: as §1

[3] = molecular target: PRPF8 (UniProt Q6P2Q9)
Method in brief: as §1

[4] = molecular target: T3, PSMD7 (UniProt P51665)
T3 sequence (whole entry): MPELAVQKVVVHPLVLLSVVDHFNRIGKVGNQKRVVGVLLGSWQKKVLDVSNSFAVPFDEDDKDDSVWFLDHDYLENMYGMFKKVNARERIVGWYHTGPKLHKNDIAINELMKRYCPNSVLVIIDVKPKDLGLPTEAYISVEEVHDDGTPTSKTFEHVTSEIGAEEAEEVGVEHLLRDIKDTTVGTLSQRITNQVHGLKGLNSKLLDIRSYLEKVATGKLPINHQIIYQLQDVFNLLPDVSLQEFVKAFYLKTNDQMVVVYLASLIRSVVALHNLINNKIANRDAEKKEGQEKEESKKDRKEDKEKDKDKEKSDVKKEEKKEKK
Method in brief: as §1

[5] = molecular target: UCHL1 (UniProt P09936)
UCHL1, sequence (P09936 whole entry, looked up): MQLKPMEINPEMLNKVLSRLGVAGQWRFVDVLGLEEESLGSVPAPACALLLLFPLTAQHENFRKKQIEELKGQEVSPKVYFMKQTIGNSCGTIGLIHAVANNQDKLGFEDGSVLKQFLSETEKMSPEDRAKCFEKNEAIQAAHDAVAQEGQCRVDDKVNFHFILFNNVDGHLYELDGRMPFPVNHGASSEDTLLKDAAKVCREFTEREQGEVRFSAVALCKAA
Method in brief: as §1

[6] = molecular target: T4, UCHL3 (UniProt P15374)
T4 sequence (whole entry): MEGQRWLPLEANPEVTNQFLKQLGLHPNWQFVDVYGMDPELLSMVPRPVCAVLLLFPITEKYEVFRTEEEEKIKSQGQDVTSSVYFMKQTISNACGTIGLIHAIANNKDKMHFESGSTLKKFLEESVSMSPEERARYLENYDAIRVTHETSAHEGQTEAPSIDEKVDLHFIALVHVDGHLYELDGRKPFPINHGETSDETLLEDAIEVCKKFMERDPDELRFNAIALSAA
Method in brief: as §1

[7] = molecular target: T5, UCHL5 (UniProt Q9Y5K5)
T5 sequence (whole entry): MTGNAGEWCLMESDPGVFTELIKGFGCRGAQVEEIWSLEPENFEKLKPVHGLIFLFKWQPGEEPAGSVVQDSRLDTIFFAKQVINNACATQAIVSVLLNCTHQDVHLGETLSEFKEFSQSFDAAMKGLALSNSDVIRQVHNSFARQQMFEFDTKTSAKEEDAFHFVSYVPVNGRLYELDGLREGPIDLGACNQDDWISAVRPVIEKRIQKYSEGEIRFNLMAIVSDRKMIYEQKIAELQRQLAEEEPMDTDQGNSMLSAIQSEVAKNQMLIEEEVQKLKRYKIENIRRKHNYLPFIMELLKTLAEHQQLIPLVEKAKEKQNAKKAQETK
Method in brief: as §1

[8] = molecular target: USP10 (UniProt Q14694)
USP10, sequence (Q14694 whole entry): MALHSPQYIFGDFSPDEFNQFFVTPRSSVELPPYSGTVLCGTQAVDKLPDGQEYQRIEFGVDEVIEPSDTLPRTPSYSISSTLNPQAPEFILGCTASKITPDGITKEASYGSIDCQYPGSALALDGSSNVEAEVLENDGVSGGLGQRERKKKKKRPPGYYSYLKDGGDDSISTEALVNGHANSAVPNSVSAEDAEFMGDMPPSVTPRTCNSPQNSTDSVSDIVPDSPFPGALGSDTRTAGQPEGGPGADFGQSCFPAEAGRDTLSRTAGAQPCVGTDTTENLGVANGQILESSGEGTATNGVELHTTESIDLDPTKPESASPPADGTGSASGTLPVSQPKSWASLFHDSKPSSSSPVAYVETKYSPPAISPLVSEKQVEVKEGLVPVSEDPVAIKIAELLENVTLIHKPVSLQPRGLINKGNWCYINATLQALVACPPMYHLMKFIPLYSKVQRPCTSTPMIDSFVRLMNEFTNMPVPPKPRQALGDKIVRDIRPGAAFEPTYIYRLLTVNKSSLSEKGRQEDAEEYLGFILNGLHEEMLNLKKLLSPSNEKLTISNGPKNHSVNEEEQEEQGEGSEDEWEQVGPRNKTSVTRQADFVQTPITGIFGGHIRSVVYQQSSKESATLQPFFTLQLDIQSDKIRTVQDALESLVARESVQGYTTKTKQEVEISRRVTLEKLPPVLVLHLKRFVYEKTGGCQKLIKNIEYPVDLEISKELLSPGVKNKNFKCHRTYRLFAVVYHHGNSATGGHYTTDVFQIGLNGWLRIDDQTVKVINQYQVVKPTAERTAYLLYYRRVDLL
Method in brief: as §1

[9] = molecular target: T6, USP15 (UniProt Q9Y4E8)
T6 sequence (whole entry): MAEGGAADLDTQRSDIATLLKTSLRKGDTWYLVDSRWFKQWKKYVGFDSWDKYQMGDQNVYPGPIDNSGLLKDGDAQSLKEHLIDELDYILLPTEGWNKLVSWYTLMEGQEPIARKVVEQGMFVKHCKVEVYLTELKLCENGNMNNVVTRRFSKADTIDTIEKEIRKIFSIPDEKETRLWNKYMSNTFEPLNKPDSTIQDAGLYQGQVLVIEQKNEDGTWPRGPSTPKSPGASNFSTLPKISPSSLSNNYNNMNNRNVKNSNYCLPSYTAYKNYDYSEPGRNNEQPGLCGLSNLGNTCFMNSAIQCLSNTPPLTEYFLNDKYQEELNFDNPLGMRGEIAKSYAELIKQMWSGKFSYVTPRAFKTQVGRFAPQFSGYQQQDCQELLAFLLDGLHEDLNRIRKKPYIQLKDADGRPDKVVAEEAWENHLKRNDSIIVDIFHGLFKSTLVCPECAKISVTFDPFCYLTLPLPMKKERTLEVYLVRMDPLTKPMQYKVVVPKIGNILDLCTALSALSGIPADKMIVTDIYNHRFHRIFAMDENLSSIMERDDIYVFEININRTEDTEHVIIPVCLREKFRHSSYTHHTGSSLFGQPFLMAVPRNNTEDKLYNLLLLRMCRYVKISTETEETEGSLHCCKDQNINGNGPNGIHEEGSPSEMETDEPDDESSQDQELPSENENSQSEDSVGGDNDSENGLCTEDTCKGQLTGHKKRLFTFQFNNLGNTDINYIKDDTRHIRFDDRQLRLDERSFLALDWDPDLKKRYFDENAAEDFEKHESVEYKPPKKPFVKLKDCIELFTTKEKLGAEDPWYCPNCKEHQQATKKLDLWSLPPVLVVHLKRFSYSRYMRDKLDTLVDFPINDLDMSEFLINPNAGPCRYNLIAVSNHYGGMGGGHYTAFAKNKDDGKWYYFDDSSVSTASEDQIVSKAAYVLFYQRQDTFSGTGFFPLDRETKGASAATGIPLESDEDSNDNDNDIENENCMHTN
Method in brief: as §1

[10] = molecular target: USP16 (UniProt Q9Y5T5)
USP16, sequence (Q9Y5T5 whole entry, looked up): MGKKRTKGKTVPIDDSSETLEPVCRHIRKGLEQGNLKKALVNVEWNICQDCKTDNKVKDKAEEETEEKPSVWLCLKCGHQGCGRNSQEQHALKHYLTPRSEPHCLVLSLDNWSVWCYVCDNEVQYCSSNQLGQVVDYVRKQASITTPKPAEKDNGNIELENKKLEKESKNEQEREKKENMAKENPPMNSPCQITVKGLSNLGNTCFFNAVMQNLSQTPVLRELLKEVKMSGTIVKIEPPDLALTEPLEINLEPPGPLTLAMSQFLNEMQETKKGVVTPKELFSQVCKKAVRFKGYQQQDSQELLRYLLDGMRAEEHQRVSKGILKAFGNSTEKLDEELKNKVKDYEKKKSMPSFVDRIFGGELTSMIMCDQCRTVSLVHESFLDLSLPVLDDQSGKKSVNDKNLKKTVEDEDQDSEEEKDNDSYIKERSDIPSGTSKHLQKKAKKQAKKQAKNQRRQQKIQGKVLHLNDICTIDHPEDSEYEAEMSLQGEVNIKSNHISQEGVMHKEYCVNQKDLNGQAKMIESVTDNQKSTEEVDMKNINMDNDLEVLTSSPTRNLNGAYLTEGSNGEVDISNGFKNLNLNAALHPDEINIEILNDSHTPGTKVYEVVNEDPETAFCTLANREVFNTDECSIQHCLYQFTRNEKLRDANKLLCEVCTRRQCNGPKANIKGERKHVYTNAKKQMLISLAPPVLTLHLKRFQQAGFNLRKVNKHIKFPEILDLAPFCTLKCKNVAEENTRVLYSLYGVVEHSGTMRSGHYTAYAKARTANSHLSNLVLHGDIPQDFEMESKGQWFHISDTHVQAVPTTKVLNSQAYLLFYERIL
Method in brief: as §1

Measured: log2 ratio of Biotin-Ahx-Ub-VS probe labelling

O=C(CCl)Nc1cc2c(cc1Cl)OCCCO2
inactive: [1] -0.0697 | [2] -0.399 | [3] 0.00677 | [4] -0.0387 | [6] -0.323 | [7] -0.0527 | [8] -0.157 | [9] -0.172 | [10] -0.508
active: [5] -1.39
